Laboratory results reported in the supplement of paper PMC7530171.
± gives the standard deviation.

Tested on: THP-1
Test: THP-1 cell loss relative to DMSO control; higher = more host cell loss (toxicity); extreme values may be limits of the assay
Details: 10 µM; 4 days; infection: M. tuberculosis H37Rv
Description: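 OICR kinase inhibitor library screened in duplicate at 10 uM against M. tuberculosis-infected THP-1 macrophages, 4 days at 37 C. THP-1 cell loss (cytotoxicity or loss of adherence) was quantified from Hoechst-stained nuclei counts by high-content imaging and normalised to the 1% DMSO control; 100 = complete loss of host cells.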

Structure (SMILES) | THP-1 cell loss
Cc1ccccc1-n1c(Cn2cnc3c(N)ncnc32)nc2cccc(C)c2c1=O | 5.83 ± 8.2%
COC[C@H]1OC(=O)c2coc3c2[C@@]1(C)C1=C(C3=O)[C@@H]2CCC(=O)[C@@]2(C)C[C@H]1OC(C)=O [Wortmannin] | 45.8 ± 7.5%
O=c1[nH]c2ccc(Cl)cc2c(N[C@@H]2CN3CCC2CC3)c1-c1nc2ccccc2[nH]1 | 100%
COC(=O)[C@@]1(O)C[C@H]2O[C@]1(C)n1c3ccccc3c3c4c(c5c6ccccc6n2c5c31)C(=O)NC4 | 100%
O=C1NC(=O)c2c1c1c3ccccc3[nH]c1c1[nH]c3ccccc3c21 [Arcyriaflavin A] | 75.7 ± 34%
CCn1cnc2c(Nc3cccc(Cl)c3)nc(N[C@@H]3CCCC[C@@H]3N)nc21 | 100%
NC(=S)N/N=C/c1coc2ccccc2c1=O.[Cl][Cu][Cl] | 16.3 ± 5.1%
Cn1cc(C2=C(c3cn(C4CCN(Cc5ccccn5)CC4)c4ccccc34)C(=O)NC2=O)c2ccccc21 [Enzastaurin] | 52.5 ± 67%
C[C@]12O[C@H](C[C@]1(O)CO)n1c3ccccc3c3c4c(c5c6ccccc6n2c5c31)CNC4=O [Lestaurtinib] | 100%
CN[C@@H]1C[C@H]2O[C@@](C)([C@@H]1OC)n1c3ccccc3c3c4c(c5c6ccccc6n2c5c31)C(=O)NC4 [Staurosporine] | 100%
C/C(O)=C(\C#N)C(=O)Nc1cc(Br)ccc1Br | 4 ± 5.7%
Cc1n[nH]c2ccc(-c3cncc(OC[C@@H](N)Cc4c[nH]c5ccccc45)c3)cc12 | 100%
O=C1Nc2ccc3ncsc3c2/C1=C/c1cnc[nH]1 [Imidazolo-oxindole PKR inhibitor C16] | 100%
CC(=O)c1c(O)c(C)c(O)c(Cc2c(O)c3c(c(C(=O)/C=C/c4ccccc4)c2O)OC(C)(C)C=C3)c1O [Rottlerin] | 71.2 ± 41%
COc1ccc2c(c[n+](C)c3c4cc5c(cc4ccc23)OCO5)c1OC [Chelerythrine chloride] | 100%
N#C/C(=C\c1ccc(O)c(O)c1)C(N)=S | 11.5 ± 1.3%
COc1ccc2c(c1)/C(=C/c1cnc[nH]1)C(=O)N2 | 53.2 ± 9.3%
O=C1NC(=O)c2c1c1c3ccccc3n3c1c1c2c2ccccc2n1[C@H]1CC[C@@H]3O1 | 100%
